This is part of a sample that, as a whole, favours compounds with a hit. Of some 79,000 tested, about 15% had one in any assay. Calls of active or inactive are those of the source. No stated cut-off is given here; in the data, active means growth inhibition above about 70%; inactive means the rest.
What was measured:
[1] = NCI Yeast Anticancer Drug Screen. Data for the rad52 strain (AID 147);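 further: 0% = growth of vehicle-treated control cultures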; conditions: S. cerevisiae rad52 mutant growth inhibition, stronger effect = higher value
Method in brief: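 Vehicle-treated cultures served as the reference for growth inhibition of compound-exposed yeast bearing a DNA repair mutation.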

[2] = NCI Yeast Anticancer Drug Screen. Data for the wt1 strain (AID 149);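 further: 0% = growth of vehicle-treated wt1 cultures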; conditions: S. cerevisiae wt1 strain (SPY 50644) growth inhibition, stronger effect = higher value
Method in brief: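 Measured: growth of wt1 yeast under compound versus vehicle treatment, reported as inhibition.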

[3] = NCI Yeast Anticancer Drug Screen. Data for the rad50EPP+ strain (AID 151);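 further: 0% = growth of vehicle-treated control cultures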; conditions: S. cerevisiae rad50 mutant strain, stronger effect = higher value
Method in brief: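 In this screen, rad50EPP+ yeast were exposed to compounds. Growth inhibition was scored against vehicle-treated controls.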

[4] = NCI Yeast Anticancer Drug Screen. Data for the mgt1 strain (AID 153); conditions: S. cerevisiae mgt1 mutant growth inhibition, stronger effect = higher value
Method in brief: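 mgt1 strain exposed; growth vs vehicle control recorded as inhibition.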

[5] = NCI Yeast Anticancer Drug Screen. Data for the rad50 strain (AID 155);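 further: 0% = growth of vehicle-only cultures of the same strain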; conditions: S. cerevisiae rad50 strain growth inhibition, stronger effect = higher value
Method in brief: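 Growth of the mutant yeast was measured after compound exposure and referenced to vehicle-treated cultures.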

[6] = NCI Yeast Anticancer Drug Screen. Data for the mec2-1 strain (AID 157); conditions: S. cerevisiae mec2-1 strain, stronger effect = higher value
Method in brief: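 Vehicle-treated cultures served as reference for growth inhibition of compound-exposed mec2-1 yeast.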

[7] = NCI Yeast Anticancer Drug Screen. Data for the rad14 strain (AID 159);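 further: 0% = growth of vehicle-treated control cultures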; conditions: S. cerevisiae rad14 strain growth inhibition, stronger effect = higher value
Method in brief: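 Here, inhibition of yeast growth was measured after compound exposure, using a strain with a genetic defect in DNA damage repair and vehicle-treated cultures as the reference.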

[8] = NCI Yeast Anticancer Drug Screen. Data for the sgs1 mgt1 strain (AID 161);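 further: 0% = growth of cultures given vehicle only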; conditions: S. cerevisiae sgs1 mgt1 strain, stronger effect = higher value
Method in brief: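 Genetically altered yeast, compound exposure, growth inhibition relative to vehicle.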

[9] = NCI Yeast Anticancer Drug Screen. Data for the CLN2oe strain (AID 163);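 further: 0% = growth of vehicle-only control cultures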; conditions: S. cerevisiae CLN2oe strain, stronger effect = higher value
Method in brief: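 Inhibition relative to vehicle-treated yeast is reported. Cells: strain with genetic alteration in cell-cycle control, grown with compound.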

[10] = NCI Yeast Anticancer Drug Screen. Data for the cln2 rad14 strain (AID 165);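 further: 0% = growth equal to vehicle treated cultures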; conditions: S. cerevisiae cln2 rad14 strain, stronger effect = higher value
Method in brief: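 Each compound was tested on cln2 rad14 yeast. Inhibition of growth was calculated against vehicle-exposed controls.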

[11] = NCI Yeast Anticancer Drug Screen. Data for the bub3 strain (AID 167); conditions: S. cerevisiae bub3 mutant strain, stronger effect = higher value
Method in brief: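 Whole-cell yeast assay. The mutant strain was incubated with compounds, and growth inhibition was determined by comparison with vehicle-treated cells.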

[12] = NCI Yeast Anticancer Drug Screen. Data for the wt2 strain (AID 169);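 further: 0% = growth of vehicle-treated yeast cultures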; conditions: S. cerevisiae wt2 strain growth inhibition, stronger effect = higher value
Method in brief: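 Inhibition of yeast growth was determined after compound treatment, normalised to controls receiving only vehicle.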

[13] = NCI Yeast Anticancer Drug Screen. Data for the mlh1 strain (AID 171);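 further: 0% = growth of vehicle-treated control cultures of the same strain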; conditions: S. cerevisiae mlh1 strain growth inhibition, stronger effect = higher value
Method in brief: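 Vehicle-normalised growth inhibition of a repair- or checkpoint-altered yeast strain following compound treatment.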

[14] = NCI Yeast Anticancer Drug Screen. Data for the mlh1 rad18 strain (AID 175); conditions: S. cerevisiae mlh1 rad18 strain growth inhibition, stronger effect = higher value
Method in brief: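 Vehicle-treated cultures served as the reference for growth inhibition in a yeast strain carrying DNA damage repair alterations exposed to each compound.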

[15] = NCI Yeast Anticancer Drug Screen. Data for the rad18 strain (AID 177); conditions: S. cerevisiae rad18 mutant growth inhibition, stronger effect = higher value
Method in brief: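 Test articles were incubated with altered yeast defective in DNA damage repair. Results are given as inhibition of growth versus vehicle.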

[16] = NCI Yeast Anticancer Drug Screen. Data for the sgs1 strain (AID 173);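 further: 0% = growth of vehicle-only control cultures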; conditions: S. cerevisiae sgs1 mutant, stronger effect = higher value
Method in brief: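 Screen format: yeast with repair or checkpoint alterations, compound exposure, growth read relative to vehicle.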

[17] = at 5.0 µM (retest, dose inferred, filed as 0.5)
[18] = at 50.0 µM (retest, dose inferred, filed as 5.0)

Measured: growth inhibition

CC(=O)c1cc2c(Cl)cc(Cl)cc2oc1=O
inactive: [1]; at 1.2 µM 20% | [1]; at 3.7 µM 19% | [1]; at 11.0 µM 4% | [1]; at 33.0 µM 9% | [1]; at 100.0 µM 20% | [2]; at 1.2 µM -38% | [2]; at 3.7 µM -33% | [2]; at 11.0 µM -38% | [2]; at 33.0 µM -33% | [2]; at 100.0 µM -22% | [3]; at 1.2 µM -15% | [3]; at 3.7 µM -16% | [3]; at 11.0 µM -2% | [3]; at 33.0 µM -10% | [3]; at 100.0 µM 15% | [4]; at 1.2 µM 9% | [4]; at 3.7 µM 5% | [4]; at 11.0 µM -13% | [4]; at 33.0 µM -4% | [4]; at 100.0 µM 6% | [5]; at 1.2 µM -24% | [5]; at 3.7 µM -17% | [5]; [17] 30% | [5]; at 11.0 µM -13% | [5]; at 33.0 µM -20% | [5]; at 50.0 µM -5.9% | [5]; at 100.0 µM -5% | [6]; at 1.2 µM 8% | [6]; at 3.7 µM 0% | [6]; at 11.0 µM -14% | [6]; at 33.0 µM 3% | [6]; at 50.0 µM 53.8% | [6]; at 100.0 µM -8% | [7]; at 1.2 µM -19% | [7]; at 3.7 µM -21% | [7]; at 11.0 µM -13% | [7]; at 33.0 µM -6% | [7]; at 100.0 µM 14% | [8]; [17] -8% | [8]; [18] 20% | [9]; at 1.2 µM -26% | [9]; at 3.7 µM -22% | [9]; at 11.0 µM -7% | [9]; at 33.0 µM -10% | [9]; at 100.0 µM -5% | [10]; [17] 64% | [11]; at 1.2 µM -21% | [11]; at 3.7 µM -17% | [11]; [17] 24% | [11]; at 11.0 µM -4% | [11]; at 33.0 µM -25% | [11]; [18] 46% | [11]; at 100.0 µM 13% | [12]; at 1.2 µM -22% | [12]; at 3.7 µM -27% | [12]; at 11.0 µM -34% | [12]; at 33.0 µM -40% | [12]; at 100.0 µM -18% | [13]; at 1.2 µM -36% | [13]; at 3.7 µM -35% | [13]; at 11.0 µM -32% | [13]; at 33.0 µM -12% | [13]; at 100.0 µM -5% | [14]; [17] 35% | [14]; at 50.0 µM 1.3% | [15]; at 1.2 µM 10% | [15]; at 3.7 µM -3% | [15]; at 11.0 µM -11% | [15]; at 33.0 µM -11% | [15]; at 100.0 µM -6%
active: [5]; [18] 83% | [6]; [17] 77% | [6]; [18] 94% | [10]; [18] 71% | [14]; [18] 96%

Nc1nc(N)c2c(n1)CCC(S(=O)(=O)c1ccc3ccccc3c1)C2 (stereo not drawn)
active: [5]; [18] 72% | [6]; [17] 83% | [6]; at 33.0 µM 80% | [6]; [18] 91% | [6]; at 50.0 µM 84.9% | [6]; at 100.0 µM 80%
inactive: [1]; at 1.2 µM 26% | [1]; at 3.7 µM 44% | [1]; at 11.0 µM 54% | [1]; at 33.0 µM 62% | [1]; at 100.0 µM 65% | [2]; at 1.2 µM -2% | [2]; at 3.7 µM 14% | [2]; at 11.0 µM 12% | [2]; at 33.0 µM 19% | [2]; at 100.0 µM 15% | [3]; at 1.2 µM 23% | [3]; at 3.7 µM 35% | [3]; at 11.0 µM 39% | [3]; at 33.0 µM 40% | [3]; at 100.0 µM 40% | [5]; at 1.2 µM -3% | [5]; at 3.7 µM 13% | [5]; [17] 56% | [5]; at 11.0 µM 32% | [5]; at 33.0 µM 45% | [5]; at 50.0 µM 49.2% | [5]; at 100.0 µM 54% | [6]; at 1.2 µM 14% | [6]; at 3.7 µM 46% | [6]; at 11.0 µM 65% | [7]; at 1.2 µM -2% | [7]; at 3.7 µM -6% | [7]; at 11.0 µM -11% | [7]; at 33.0 µM -8% | [7]; at 100.0 µM -4% | [8]; [17] 49% | [8]; [18] 60% | [8]; at 50.0 µM 36% | [9]; at 1.2 µM -3% | [9]; at 3.7 µM 6% | [9]; at 11.0 µM 0% | [9]; at 33.0 µM 8% | [9]; at 100.0 µM 6% | [10]; [17] 5% | [10]; [18] 7% | [10]; at 50.0 µM 6.95% | [11]; at 1.2 µM -41% | [11]; at 3.7 µM -27% | [11]; [17] 32% | [11]; at 11.0 µM -27% | [11]; at 33.0 µM 3% | [11]; [18] 30% | [11]; at 50.0 µM -7.8% | [11]; at 100.0 µM 2% | [12]; at 1.2 µM -35% | [12]; at 3.7 µM -8% | [12]; at 11.0 µM 1% | [12]; at 33.0 µM 5% | [12]; at 100.0 µM 23% | [13]; at 1.2 µM -5% | [13]; at 3.7 µM 3% | [13]; at 11.0 µM 8% | [13]; at 33.0 µM 10% | [13]; at 100.0 µM 9% | [16]; at 1.2 µM 16% | [16]; at 3.7 µM 45% | [16]; at 11.0 µM 55% | [16]; at 33.0 µM 56% | [16]; at 100.0 µM 44% | [14]; [17] 48% | [14]; [18] 54% | [14]; at 50.0 µM 13.6% | [15]; at 1.2 µM 7% | [15]; at 3.7 µM 1% | [15]; at 11.0 µM 8% | [15]; at 33.0 µM 20% | [15]; at 100.0 µM 22%

Reference: PubChem BioAssay (NCI)
